Assay outcomes from PubChem.
Rows were chosen to be rich in hits. Some 3.2% of all compounds tested hit in one or more screens of this group.
Ecoli rRNA inh = selective bacterial rRNA inhibition in E. coli; GFP signal change (wild-type ribosome), % (test concentration not listed); E. coli WT GFP vs humanized-ribosome RFP mutants, fluorescence, 24 h; hits give low values; DMSO median 0, no signal -100; AID 720706; 350,000 tested, 1.6% active;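 active = significant combined selectivity score with lowered wild-type GFP, culture density cut under 30%, mutant RFP and density less affected; inactive = any of these conditions unmet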
PGC1a acetyl inh = PGC1a acetylation modulation, inhibitor mode | U2OS PGC1a acetylation, AlphaScreen anti-acetyl-lysine; with virally co-expressed GCN5 acetyltransferase | inhibition, % at 15.6 µM | 350,000 tested, 0.17% active;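 active = every replicate shows inhibition of at least 40%; inconclusive = mean inhibition at least 40% but some replicate below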
DENV2 CPE rescue = DENV2-induced cell death inhibition | DENV2-infected cells, cytopathic effect rescue, plate reader | CPE inhibition, % at 9.99 µM | 350,000 tested, 1.7% active | AID 651640; in the data active = CPE inhibition above about 20%, passing the limit was not always enough; inconclusive = no clear call, values can overlap the other calls; tested in BHK-21 cells
ERAP1 inh = inhibitors of human ERAP1 aminopeptidase; 340,000 tested, 0.15% active; Q9NZ08; recombinant ERAP1, Leu-AMC fluorescence, 60 min; inhibition, % at 10.7 µM;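 active = mean replicate inhibition of at least 30%, or all replicates individually reaching that 30% level; inactive = mean below 30% and not every replicate reaching it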
CaV13 FRET inh = Primary screen for inhibitors of IQ motif and Ca2+-dependent inactivation inhibitor domain binding in CACNA1D, Förster resonance energy transfer in living cells, …; HEK cells, CFP/YFP FRET ICDI-IQ, plate reader, 10 min; percent FRET-ratio fall versus neutral wells; AID 743397; 340,000 tested, 0.098% active; inhibition, % at 12.3 µM;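 active = mean replicate inhibition of at least 30% and at least 1% of replicates passing that level; inconclusive = only one of the two criteria is met; inactive = neither criterion is met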
INS-1E GSIS act = primary screen for activators of insulin secretion dependent on glucose, INS-1E cells, GLuc reporter luminescence. activation, % at 16.6 µM. 370,000 tested, 0.61% active. INS-1E GLuc reporter insulin secretion, 2-3 h;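 active = lowest replicate activation of at least 40%, so every replicate reaches that level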
Hits are given with their value; i = inactive; ? = inconclusive; nt = not tested or not shown.

SMILES | Ecoli rRNA inh | PGC1a acetyl inh | DENV2 CPE rescue | ERAP1 inh | CaV13 FRET inh | INS-1E GSIS act
Cc1nc(SCc2ccc(O)c([N+](=O)[O-])c2)c([N+](=O)[O-])[nH]1 | i | i | i | 55 | i | i
COC(=O)[C@]12C[C@H](CC(=O)N3CCCC3)C(=O)N(CCC3=CCCCC3)C1=C[C@H](C(C)(C)C)O[C@@H]2C | i | nt | i | i | i | 294.0
COc1cc(C(=O)OCc2cc(=O)c(O)co2)ccc1OC(F)F | i | nt | i | i | i | 52.0
O=C(CCCC(=O)c1ccc(O)cc1)c1ccc(O)cc1 | i | i | i | nt | i | i
CNC[C@@H](Cc1ccccc1)NC[C@@H](CC1CCCCC1)NCCCc1ccccc1 | i | i | i | i | i | 88.9
CC(C)(C)c1ccc(NC(=O)NC2CCCc3ccccc32)cc1 (stereo not drawn) | i | i | 39.4 | nt | i | i
CCCCc1c(O)nc(SCC(=O)c2ccccc2)n(-c2ccccc2OC)c1=O | i | i | i | nt | i | i
CCC[C@H](CN[C@@H](CNC)[C@H](C)CC)NCCc1cc(C(F)(F)F)cc(C(F)(F)F)c1 | i | i | i | i | i | i
C/C=C/c1ccc([C@@H]2[C@@H](CO)N3C(=O)CN(C(=O)c4cnccn4)C[C@@H]23)cc1 | i | i | 59.4 | i | nt | i
C[C@H]1CCCCO[C@H](CN(C)Cc2ccc(C(=O)O)cc2)[C@@H](C)CN([C@@H](C)CO)C(=O)c2cc(NC(=O)c3ccncc3)ccc2O1 | i | i | i | i | nt | i
COc1cc(/C=C(\C#N)C(N)=O)ccc1OS(=O)(=O)c1ccc(C)cc1 | -24 | i | i | i | i | i
[O-]/C(=C(\C(=S)NCc1ccccc1)[n+]1ccccc1)c1ccc(Cl)s1 | i | nt | i | i | i | i
CN1CCN(c2ccc(CNC(=O)C3(C)Cc4c(-c5ccccc5)ccnc4O3)cc2)CC1 (stereo not drawn) | i | nt | i | i | i | 44.6
CCC(=O)N1C[C@H](C)[C@H](OC)CN(C)C(=O)c2ccc(NC(=O)c3ccccc3)cc2OC[C@@H]1C | i | i | i | i | nt | i
Cc1ccc(Cn2cc(CN3CC(N4CCN(Cc5cccc(C)c5)CC4)CS3(=O)=O)nn2)cc1 (stereo not drawn) | i | nt | i | nt | i | i
Cc1c(C(=O)Nc2ccc(OCc3ccccc3)cc2)cccc1[N+](=O)[O-] | nt | i | nt | nt | i | i
CCC1(c2ccccc2)NC(=O)N(CC(=O)Nc2ccccc2N2CCCCC2)C1=O (stereo not drawn) | i | i | i | i | nt | i
CC1(C)N=C(c2ccccc2)C(c2ccccc2)=N1 | i | i | i | i | i | 41
O=C(N[C@H]1CC[C@@H](CCNC(=O)C2CCCCC2)O[C@@H]1CO)c1ccncc1 | i | i | 24 | i | nt | i
C[C@@H]1CN([C@H](C)CO)C(=O)c2c(c3ccccc3n2C)-c2ccccc2CO[C@@H]1CN(C)Cc1cccc2c1OCCCO2 | i | i | 28 | i | nt | i
CCCN1C[C@H](C)[C@@H](OC)CN(C)C(=O)c2cc(NC(=O)Nc3ccccc3F)ccc2OC[C@H]1C | i | i | 28.8 | nt | nt | i
COc1ccc2cc(CO)c(Cl)nc2c1 | i | i | i | i | i | i
O=C(c1ccc(F)cc1)C(CN1CCOCC1)c1ccccc1 (stereo not drawn) | i | 60 | i | i | i | i
COc1ccc(/C=N\NC(=O)c2ccc(-c3ccccc3)cc2)cc1COC(C)=O | -25 | i | 56 | i | i | i
CN=c1scc(-c2ccccc2F)n1/N=C/c1ccc[nH]1 | -22 | i | i | i | i | i
CS(=O)(=O)Nc1ccccc1C(=O)OCC(=O)N1CCC(c2ccccc2)=N1 | -32 | nt | i | i | i | i
Cc1ccc(S(=O)(=O)N[C@@H]2CC[C@@H](CCNC(=O)C3CC3)O[C@H]2CO)cc1 | i | i | i | i | nt | i
Cc1ccc(S(=O)(=O)N[C@H]2CC[C@H](CCNC(=O)C3CCCC3)O[C@@H]2CO)cc1 | i | i | 72 | i | nt | i
O=C(Cc1ccncc1)Nc1ccc2c(c1)[C@H]1C[C@@H](CC(=O)N3CCCCC3)O[C@H](CO)[C@H]1O2 | i | nt | nt | nt | nt | i
